Consider seven molecules from PubChem BioAssay (NCI).

What all share (test): NCI-60 one-dose screen, 48 h (100 = growth as untreated, 0 = no growth, -100 = all killed)
Common to all, as to settings: 10 µM unless noted

Assay [1] has as its system NCI-H23 lung.
The test system of assay [2] is NCI-H226 lung.
Assay [3] deals with NCI-H322M lung.
Assay [4] concerns HOP-62 NSCLC.
Assay [5] has as its system NCI-H460 lung.
The test system of assay [6] is HOP-92 NSCLC.
Assay [7] has as its system NCI-H522 lung.
Assay [8] deals with A549/ATCC NSCLC.
The subject of assay [9] is 786-0 renal.
Assay [10] deals with COLO 205 colon.
The subject of assay [11] is DU-145 prostate.
Assay [12] deals with K-562 leukemia.
The test system of assay [13] is MALME-3M melanoma.
For assay [14], the system named is MDA-MB-231 breast.
In assay [15] the test system is RXF 393 renal.
Assay [16] deals with SF-268 CNS.
Assay [17] deals with SF-539 CNS.
Assay [18] concerns UACC-257 melanoma.
Assay [19] concerns M14 melanoma.
Assay [20] concerns SF-295 CNS.

Compounds without any hit were thinned out: in the full panel of roughly 83,000, 20% have a hit.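 Method: cells in 96-well plates; compound added at one concentration; 48 h incubation; percent growth measured; values under 10 scored active.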 A number with no mark means an inactive call. Calls of active or inactive are those of the source.

Regarding `Cc1cc(C)n(-c2nnc3n2N=C(c2ccc(-c4ccccc4)cc2)CS3)n1`, the growth is 75.7% in [1]; 68.4% in assay [2]; 71.1% in assay [3]; 54.7% in assay [4]; 45.1% in assay [5]; -2.12% (active) in assay [6]. Besides, the growth in assay [7] was 29.2%; in [8], 31.5%; in [9] it was 59.9%; in assay [10], 39.8%; in assay [11], 66.2%; in assay [12], 6.94% (active). Moreover, the growth is 43.5% in assay [13]; 51.1% in [14]; 5.5% (active) in assay [15]; 56.7% in assay [16]; 38.7% in assay [17]; 53.7% in [18]. Moreover, the growth in assay [19] was 30%.
Take `O=c1c2sc3ncccc3c2nnn1-c1ccccc1`: the growth is 99.1% in assay [1]; 100% in [2]; 114% in assay [3]; 105% in assay [4]; 106% in [5]; 97.5% in assay [6]. In addition, the growth in [7] was 111%; in assay [8], 102%; in [9], 100%; in assay [10], 114%; in assay [11] it was 115%; in assay [12] it was 93.3%. Besides, the growth in assay [13] was 105%; in assay [14] it was 97.2%; in assay [15] it was 101%; in [16], 102%; in [17] it was 102%; in assay [18] it was 102%. For the same molecule, the growth in [19] was 108%.
As for `CCCCCCCCCCCCCCCCNC(=O)OC(C)C`, the growth was 54.1% in assay [1]; 69.1% in [2]; -20.9% (active) in [3]; 40.5% in [4]; 2.2% (active) in [5]; 53% in assay [6]. In addition, the growth in assay [7] is -54.3% (active); in assay [8], 10.3%; in assay [9], 83.9%; in [10] it was -29.6% (active); in assay [11], -23.3% (active); in assay [12] it was 8% (active). Besides, the growth in [13] was 81.2%; in assay [14], 23.8%; in assay [15], 80.1%; in assay [16] it was 64.9%; in assay [20], 20.8%; in [18], 95.8%. Also, in assay [19], the growth is 35.7%.
Consider `CN(C)CCCN(c1nc(C(Cl)(Cl)Cl)ns1)c1nc(C(Cl)(Cl)Cl)ns1`, for which the growth in assay [1] was 58.9%; in assay [2] it was 53.9%; in [3], 65.5%; in assay [4] it was 48.4%; in assay [5], 8.42% (active); in assay [6], -0.62% (active). Also, the growth in assay [7] was 39.4%; in assay [8], 37.5%; in [9] it was 42.4%; in assay [10] it was 10.2%; in assay [11], 75%; in assay [12], 0.874% (active). The growth in assay [13] is 44.8%; in [14] it was 39.4%; in [15], 36.8%; in [16] it was 34.3%; in assay [17] it was 73.2%; in assay [18] it was 19.8%. In addition, the growth in assay [19] is -19% (active).
With `CCOC(=O)c1ccc2c(c1)c1c(C)c3cccnc3c(C)c1n2C`, the growth in assay [1] was 56.7%; in [2], 53.1%; in [3] it was 56.9%; in [4], 72.7%; in assay [5], 22.5%; in [6], 67.9%. For the same molecule, the growth in [7] is 49.1%; in assay [8] it was 67.7%; in assay [9], 51.3%; in [10], 50.3%; in assay [11] it was 52.7%; in assay [12], 39.5%. Also, the growth is 68.7% in [13]; 50.7% in assay [14]; 75.6% in assay [15]; 50.9% in [16]; 67% in assay [17]; 115% in assay [18]. The growth in assay [19] is 53.2%.
As to `O=C1/C(=C/c2ccc(Cl)cc2)CN(Cc2cn(CCNc3ccnc4cc(Cl)ccc34)nn2)C/C1=C\c1ccc(Cl)cc1`, the growth in assay [1] was -71.3% (active); in [2], -70.6% (active); in [3], -87% (active); in assay [4], -100% (active); in assay [5] it was -78.6% (active); in [6], -75% (active). In addition, the growth is -99.4% (active) in assay [7]; -85.1% (active) in assay [8]; -88.7% (active) in assay [9]; -100% (active) in [10]; -97.3% (active) in [11]; -34.5% (active) in [12]. Moreover, the growth is -69.5% (active) in assay [13]; -43.2% (active) in [14]; -94.5% (active) in [15]; -78% (active) in [16]; -97% (active) in assay [17]; -92.1% (active) in [18]. The growth in assay [19] is -70.5% (active).
Consider `CC(C)OC(=O)N1CCOCC1`, for which the growth in assay [1] was 98.1%; in assay [2], 101%; in assay [3], 106%; in assay [4], 98.9%; in assay [5], 107%; in [6] it was 92.2%. The growth in assay [7] was 95.9%; in assay [8], 103%; in assay [9], 104%; in assay [10] it was 101%; in assay [11], 104%; in assay [12], 123%. Further, the growth was 94.7% in [13]; 90.8% in [14]; 116% in assay [15]; 99.7% in assay [16]; 113% in assay [20]; 97.1% in assay [18]. Also, the growth in assay [19] was 103%.
